Experimental data taken from the supplement of paper PMC6411743.
± gives the standard deviation of the averaged measurements. About 6,200 targets were measured; listed, in parts, are those with the largest changes and a random draw of the rest.

Compound: Nc1ncnc2c1ncn2[C@@H]1O[C@H](COP(=O)(O)OP(=O)(O)NP(=O)(O)O)[C@@H](O)[C@H]1O [adenylyl imidodiphosphate]
Experiment: NP40-soluble protein abundance relative to vehicle (solubility fold change) (ratio); higher = more soluble protein in presence of AMP-PNP
Summary of the method: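 Eight concentrations, 0.1 to 10 mM, were tested on Jurkat crude lysate for 10 min at room temperature and then 3 min at 37 °C, in three independent experiments. The lysate was solubilised with 0.8% NP40 and benzonase, ultracentrifuged, and the supernatant TMT-labelled for LC-MS/MS. Each value is the fold change against the detergent-processed vehicle in its own replicate, from vsn-normalised intensities.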

UniProt P10619, sequence (P10619 whole entry, one chain of several): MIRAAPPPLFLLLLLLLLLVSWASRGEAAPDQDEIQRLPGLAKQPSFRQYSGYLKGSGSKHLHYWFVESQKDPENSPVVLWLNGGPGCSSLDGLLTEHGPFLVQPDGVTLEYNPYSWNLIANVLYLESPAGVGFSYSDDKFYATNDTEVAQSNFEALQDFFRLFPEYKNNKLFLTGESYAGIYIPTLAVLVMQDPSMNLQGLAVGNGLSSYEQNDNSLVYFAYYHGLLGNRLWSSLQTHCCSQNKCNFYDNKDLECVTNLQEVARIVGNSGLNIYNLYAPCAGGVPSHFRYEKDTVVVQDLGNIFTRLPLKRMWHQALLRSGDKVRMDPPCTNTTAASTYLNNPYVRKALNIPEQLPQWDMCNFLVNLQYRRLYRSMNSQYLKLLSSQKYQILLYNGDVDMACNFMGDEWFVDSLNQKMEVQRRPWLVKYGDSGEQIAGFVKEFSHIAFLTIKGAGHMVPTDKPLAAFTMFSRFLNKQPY
UniProt O75531, sequence (O75531 whole entry): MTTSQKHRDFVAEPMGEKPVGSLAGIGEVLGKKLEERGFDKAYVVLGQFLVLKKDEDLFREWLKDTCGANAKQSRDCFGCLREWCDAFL
UniProt P04049, sequence (P04049 whole entry): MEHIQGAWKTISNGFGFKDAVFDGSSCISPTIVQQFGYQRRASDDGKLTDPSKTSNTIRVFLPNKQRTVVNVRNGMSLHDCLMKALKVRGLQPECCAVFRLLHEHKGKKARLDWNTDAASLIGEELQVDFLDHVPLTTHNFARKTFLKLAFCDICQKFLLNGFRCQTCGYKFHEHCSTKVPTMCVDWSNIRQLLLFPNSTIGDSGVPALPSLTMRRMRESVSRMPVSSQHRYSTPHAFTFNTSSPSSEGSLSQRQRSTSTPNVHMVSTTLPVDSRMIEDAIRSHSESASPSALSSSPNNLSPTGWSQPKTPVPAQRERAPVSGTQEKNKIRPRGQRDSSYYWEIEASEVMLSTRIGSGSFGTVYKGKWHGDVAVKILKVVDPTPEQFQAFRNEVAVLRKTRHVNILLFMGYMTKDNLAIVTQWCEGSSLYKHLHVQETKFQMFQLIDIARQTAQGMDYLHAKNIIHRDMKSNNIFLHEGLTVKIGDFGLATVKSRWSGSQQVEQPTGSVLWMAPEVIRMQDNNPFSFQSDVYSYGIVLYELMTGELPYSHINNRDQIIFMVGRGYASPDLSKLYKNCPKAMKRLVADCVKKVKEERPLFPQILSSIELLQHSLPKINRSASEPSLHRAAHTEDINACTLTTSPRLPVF
UniProt O95782, sequence (O95782 whole entry): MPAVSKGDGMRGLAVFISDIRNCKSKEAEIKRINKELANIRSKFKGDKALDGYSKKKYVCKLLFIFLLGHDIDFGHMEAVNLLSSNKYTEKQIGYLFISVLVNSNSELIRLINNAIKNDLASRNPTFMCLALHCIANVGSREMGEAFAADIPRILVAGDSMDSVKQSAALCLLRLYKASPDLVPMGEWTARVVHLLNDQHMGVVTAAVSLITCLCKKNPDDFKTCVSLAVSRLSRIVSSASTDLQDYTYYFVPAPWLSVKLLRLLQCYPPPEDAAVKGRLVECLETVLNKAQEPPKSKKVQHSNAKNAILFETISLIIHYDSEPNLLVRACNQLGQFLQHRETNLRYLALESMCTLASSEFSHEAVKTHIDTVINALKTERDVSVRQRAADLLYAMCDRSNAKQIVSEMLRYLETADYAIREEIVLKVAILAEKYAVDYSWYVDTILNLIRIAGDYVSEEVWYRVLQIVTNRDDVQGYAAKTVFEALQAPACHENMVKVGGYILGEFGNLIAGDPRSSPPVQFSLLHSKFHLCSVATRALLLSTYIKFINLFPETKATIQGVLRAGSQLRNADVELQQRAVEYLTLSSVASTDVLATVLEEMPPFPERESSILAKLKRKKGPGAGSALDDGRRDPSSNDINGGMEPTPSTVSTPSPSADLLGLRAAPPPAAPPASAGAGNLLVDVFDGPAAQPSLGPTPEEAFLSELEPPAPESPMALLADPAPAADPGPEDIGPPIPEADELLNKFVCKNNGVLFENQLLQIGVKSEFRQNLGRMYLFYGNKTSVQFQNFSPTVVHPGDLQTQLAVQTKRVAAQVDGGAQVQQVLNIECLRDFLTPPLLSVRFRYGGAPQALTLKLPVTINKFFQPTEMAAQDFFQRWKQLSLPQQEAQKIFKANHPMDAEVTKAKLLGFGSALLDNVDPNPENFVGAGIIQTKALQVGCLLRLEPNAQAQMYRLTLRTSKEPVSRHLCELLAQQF
UniProt P52824, sequence (P52824 whole entry, one chain of several): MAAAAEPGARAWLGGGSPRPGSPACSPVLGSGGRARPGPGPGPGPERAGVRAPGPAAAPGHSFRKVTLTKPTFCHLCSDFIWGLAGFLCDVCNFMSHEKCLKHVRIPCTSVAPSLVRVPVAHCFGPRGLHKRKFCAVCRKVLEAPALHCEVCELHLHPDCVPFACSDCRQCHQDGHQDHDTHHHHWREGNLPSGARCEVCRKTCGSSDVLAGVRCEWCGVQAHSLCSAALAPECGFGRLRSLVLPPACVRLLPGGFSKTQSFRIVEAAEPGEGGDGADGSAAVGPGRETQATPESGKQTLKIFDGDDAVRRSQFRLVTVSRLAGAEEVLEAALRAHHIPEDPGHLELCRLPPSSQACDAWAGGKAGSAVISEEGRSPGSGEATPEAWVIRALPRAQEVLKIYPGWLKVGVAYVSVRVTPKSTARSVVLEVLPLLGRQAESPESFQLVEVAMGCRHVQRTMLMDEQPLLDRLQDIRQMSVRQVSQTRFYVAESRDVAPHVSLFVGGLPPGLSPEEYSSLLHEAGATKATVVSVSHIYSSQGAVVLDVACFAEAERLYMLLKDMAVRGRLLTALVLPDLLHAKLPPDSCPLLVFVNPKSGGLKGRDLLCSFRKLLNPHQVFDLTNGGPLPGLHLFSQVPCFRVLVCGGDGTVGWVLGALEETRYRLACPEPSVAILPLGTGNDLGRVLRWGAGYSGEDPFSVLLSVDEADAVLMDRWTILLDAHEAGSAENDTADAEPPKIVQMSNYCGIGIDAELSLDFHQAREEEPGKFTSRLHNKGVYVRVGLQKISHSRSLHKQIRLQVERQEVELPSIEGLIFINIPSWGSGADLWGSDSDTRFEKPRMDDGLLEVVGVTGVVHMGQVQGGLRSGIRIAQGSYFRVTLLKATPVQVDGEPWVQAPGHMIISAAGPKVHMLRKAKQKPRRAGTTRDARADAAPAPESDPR
UniProt Q12974, sequence (Q12974 whole entry): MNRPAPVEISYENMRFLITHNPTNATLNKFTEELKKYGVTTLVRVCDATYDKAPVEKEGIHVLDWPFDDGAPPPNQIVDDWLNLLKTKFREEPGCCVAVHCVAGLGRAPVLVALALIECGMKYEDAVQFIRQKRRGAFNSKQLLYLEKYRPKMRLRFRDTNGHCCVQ
UniProt P21912, sequence (P21912 whole entry): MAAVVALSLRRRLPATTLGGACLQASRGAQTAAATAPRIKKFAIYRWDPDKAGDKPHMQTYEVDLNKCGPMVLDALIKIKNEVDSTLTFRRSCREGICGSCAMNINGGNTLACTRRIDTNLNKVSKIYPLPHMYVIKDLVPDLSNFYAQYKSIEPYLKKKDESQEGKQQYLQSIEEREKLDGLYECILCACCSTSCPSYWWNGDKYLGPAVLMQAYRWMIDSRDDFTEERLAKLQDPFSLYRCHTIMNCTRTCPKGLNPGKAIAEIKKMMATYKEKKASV
UniProt P07108, sequence (P07108 whole entry): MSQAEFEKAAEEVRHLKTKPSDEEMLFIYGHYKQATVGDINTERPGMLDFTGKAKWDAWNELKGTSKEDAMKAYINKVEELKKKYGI
UniProt P28070, sequence (P28070 whole entry): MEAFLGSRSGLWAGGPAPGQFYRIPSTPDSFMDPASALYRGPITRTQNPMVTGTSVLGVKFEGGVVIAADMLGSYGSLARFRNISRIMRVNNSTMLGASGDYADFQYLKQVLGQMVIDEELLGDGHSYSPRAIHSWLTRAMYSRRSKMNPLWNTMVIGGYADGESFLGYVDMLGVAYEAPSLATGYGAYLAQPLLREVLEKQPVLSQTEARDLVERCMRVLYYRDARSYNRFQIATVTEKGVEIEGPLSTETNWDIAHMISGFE
UniProt O76031, sequence (O76031 whole entry): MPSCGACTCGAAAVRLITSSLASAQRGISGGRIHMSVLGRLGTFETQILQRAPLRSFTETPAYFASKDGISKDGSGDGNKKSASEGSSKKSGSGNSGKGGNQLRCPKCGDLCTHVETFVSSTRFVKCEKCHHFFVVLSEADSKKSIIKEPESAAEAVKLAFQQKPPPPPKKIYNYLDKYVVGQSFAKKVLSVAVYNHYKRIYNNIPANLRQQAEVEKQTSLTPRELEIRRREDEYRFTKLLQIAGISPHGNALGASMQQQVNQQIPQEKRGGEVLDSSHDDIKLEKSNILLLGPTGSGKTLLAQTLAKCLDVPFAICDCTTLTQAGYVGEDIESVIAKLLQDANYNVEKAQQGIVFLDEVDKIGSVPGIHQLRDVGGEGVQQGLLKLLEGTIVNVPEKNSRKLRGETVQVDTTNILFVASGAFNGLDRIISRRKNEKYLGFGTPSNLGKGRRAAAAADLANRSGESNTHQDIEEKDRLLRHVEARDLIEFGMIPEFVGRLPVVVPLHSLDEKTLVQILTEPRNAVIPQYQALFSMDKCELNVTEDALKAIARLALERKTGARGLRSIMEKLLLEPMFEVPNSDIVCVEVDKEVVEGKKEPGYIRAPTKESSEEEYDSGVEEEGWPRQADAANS

Target	NP40-soluble protein abundance (concentration: 1mM)	NP40-soluble protein abundance (concentration: 2mM)	NP40-soluble protein abundance (concentration: 4mM)	NP40-soluble protein abundance (concentration: 6mM)	NP40-soluble protein abundance (concentration: 8mM)	NP40-soluble protein abundance (concentration: 10mM)
CLPX (UniProt O76031)	0.957 ± 0.062	0.969 ± 0.062	0.955 ± 0.074	0.909 ± 0.08	0.886 ± 0.074	0.923 ± 0.078
UniProt P36639|P36639-2|P36639-3|P36639-4	1 ± 0.037	0.988 ± 0.059	1.09 ± 0.085	1.03 ± 0.022	1.07 ± 0.012	1.06 ± 0.065
UniProt P10619|P10619-2|X6R5C5|X6R8A1	0.979 ± 0.018	0.987 ± 0.086	0.984 ± 0.044	1.05 ± 0.11	1.06 ± 0.083	1.07 ± 0.13
UniProt P04049|P04049-2	1.03 ± 0.023	1.06 ± 0.037	1.07 ± 0.04	1.05 ± 0.036	1.06 ± 0.033	1.05 ± 0.032
UniProt Q12974|Q12974-4	1.04 ± 0.032	1.022 ± 0.0039	0.956 ± 0.027	0.996 ± 0.025	1.02 ± 0.029	0.988 ± 0.02
SUB1 (UniProt P53999)	0.923 ± 0.049	1 ± 0.19	0.916 ± 0.088	1 ± 0.089	0.997 ± 0.043	1.02 ± 0.11
PSMB4 (UniProt P28070)	0.931 ± 0.043	0.905 ± 0.048	0.918 ± 0.096	0.971 ± 0.046	0.968 ± 0.071	1 ± 0.13
UniProt O95782|O95782-2	0.994 ± 0.03	0.953 ± 0.058	1.07 ± 0.046	1.09 ± 0.044	1.13 ± 0.021	1.13 ± 0.056
DBI (UniProt P07108)	1.04 ± 0.064	1.06 ± 0.055	0.987 ± 0.015	0.96 ± 0.041	0.928 ± 0.025	0.997 ± 0.1
SDHB (UniProt P21912)	0.976 ± 0.045	1 ± 0.056	0.987 ± 0.063	1.03 ± 0.079	1.02 ± 0.075	1.04 ± 0.052
UniProt Q06787|Q06787-3|Q06787-5|Q06787-8|Q06787-9|Q06787-7	1.05 ± 0.04	1.11 ± 0.013	1.1 ± 0.02	1.22 ± 0.066	1.24 ± 0.016	1.36 ± 0.02
UniProt P49750-3|P49750-4	1.07 ± 0.027	1.17 ± 0.077	1.17 ± 0.015	1.23 ± 0.065	1.25 ± 0.07	1.35 ± 0.085
UniProt P52824|H0YA20	0.978 ± 0.0098	0.979 ± 0.023	0.955 ± 0.028	0.99 ± 0.025	0.96 ± 0.039	0.986 ± 0.03
BANF1 (UniProt O75531)	2.32 ± 0.38	2.76 ± 0.16	3 ± 0.25	3.73 ± 0.25	4.03 ± 0.2	4.25 ± 0.21
UniProt Q05519|Q05519-2	1.12 ± 0.031	1.18 ± 0.11	1.21 ± 0.088	1.26 ± 0.049	1.34 ± 0.16	1.51 ± 0.2
